Experimental data as given in PMC4336329 (PLoS ONE, 2015).
Among all 310,000 compounds or so, about 2,200 (0.71%) showed an effect of 50% or more. The effect is printed as a negative number. This excerpt belongs to a sample that is enriched for strong results.

Target: human ether-à-go-go-related gene (hERG) potassium channel (human, UniProt Q12809)
Experiment: primary screen, population patch clamp on CHO cells stably expressing hERG; higher = less effect of the substance

Sequence of human ether-à-go-go-related gene (hERG) potassium channel (Q12809 whole entry, looked up): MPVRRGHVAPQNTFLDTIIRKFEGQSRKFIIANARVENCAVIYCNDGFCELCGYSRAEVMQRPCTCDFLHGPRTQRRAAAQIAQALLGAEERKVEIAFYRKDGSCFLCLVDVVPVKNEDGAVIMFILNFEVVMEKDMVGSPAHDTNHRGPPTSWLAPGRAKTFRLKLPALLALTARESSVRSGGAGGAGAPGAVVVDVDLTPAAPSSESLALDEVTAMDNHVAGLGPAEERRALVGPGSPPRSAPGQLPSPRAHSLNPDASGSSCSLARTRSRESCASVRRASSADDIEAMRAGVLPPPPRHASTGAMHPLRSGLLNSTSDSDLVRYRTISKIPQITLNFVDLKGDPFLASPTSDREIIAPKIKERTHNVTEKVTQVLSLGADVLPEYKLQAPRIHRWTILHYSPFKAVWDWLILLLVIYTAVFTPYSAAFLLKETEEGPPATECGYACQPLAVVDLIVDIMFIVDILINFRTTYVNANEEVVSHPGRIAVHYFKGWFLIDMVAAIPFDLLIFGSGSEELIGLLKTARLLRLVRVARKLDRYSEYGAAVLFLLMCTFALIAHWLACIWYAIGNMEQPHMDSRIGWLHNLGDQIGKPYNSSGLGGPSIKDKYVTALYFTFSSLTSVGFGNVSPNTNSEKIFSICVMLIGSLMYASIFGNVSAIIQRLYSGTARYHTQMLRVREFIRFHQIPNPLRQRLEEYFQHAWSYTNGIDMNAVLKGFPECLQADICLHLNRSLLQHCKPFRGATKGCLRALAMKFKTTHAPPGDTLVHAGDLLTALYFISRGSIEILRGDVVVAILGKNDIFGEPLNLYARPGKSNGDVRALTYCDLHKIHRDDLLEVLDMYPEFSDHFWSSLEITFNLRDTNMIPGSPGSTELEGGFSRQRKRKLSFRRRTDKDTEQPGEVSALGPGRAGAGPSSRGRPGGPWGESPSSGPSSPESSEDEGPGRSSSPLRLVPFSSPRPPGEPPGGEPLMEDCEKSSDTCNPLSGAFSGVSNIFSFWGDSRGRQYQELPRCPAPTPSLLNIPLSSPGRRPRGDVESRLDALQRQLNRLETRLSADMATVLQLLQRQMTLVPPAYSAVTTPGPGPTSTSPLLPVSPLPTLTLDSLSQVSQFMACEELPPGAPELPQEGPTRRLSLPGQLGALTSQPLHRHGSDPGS

Structure (SMILES) | hERG current change (%, negative = inhibition) at 1uM
O=C(CN1CCCCCC1)Nc1ccc([N+](=O)[O-])cc1Br | 10.1%
Cc1ccccc1CC1(CO)CCCN(C(=O)c2ccccc2N(C)C)C1 (stereo not drawn) | 10.9%
N#Cc1cccc(Nc2c3c(nc4ccccc24)CCC3)c1 | -18%
CCOC(=O)c1cc2c(=O)n3ccccc3nc2n(CCCOC)c1=NC(=O)c1ccncc1 | -40%
COc1cc(C2C(C#N)=C(N)Oc3n[nH]c(C)c32)cc2c1OCO2 (stereo not drawn) | -3.12%
COc1ccc(-c2cc(C(=O)N3CCN(C(=O)c4ccco4)CC3)[nH]n2)cc1 | -12.7%
CCN1CCN(CCC(=O)Nc2cccc(C)c2)CC1.Cl | 9.56%
O=C(NCCCn1ccnc1)/C(=C/c1ccccc1)NC(=O)c1ccccc1 | -47.6%
CCN1CCN(C(CNS(=O)(=O)c2ccc(Cl)cc2)c2cccnc2)CC1 (stereo not drawn) | -10.6%
N=c1c(C(=O)NCc2ccco2)cc2c(=O)n3ccccc3nc2n1C1CCCC1 | -82.2%
CCc1ccc(NC(=O)Nc2cc(C(=O)O)ccc2N2CC3CC(C2)c2cccc(=O)n2C3)cc1 (stereo not drawn) | 19.5%
Cn1c(Nc2ccc(F)cc2)nc2ccccc21 | -77.5%
CSc1ccc(CN2CCC(CO)(CCOc3ccccc3)CC2)cc1 | -81.2%
COc1ccc(Nc2nnc(Cc3ccccc3)c(=O)[nH]2)c(OC)c1 | 8.03%
Cn1c(N)c(C(=O)COc2ccc(Cl)cc2Cl)c(=O)n(C)c1=O | 12.3%
Cc1sc2nc(C(C)C)nc(SCC(=O)N3CCN(C(=O)c4ccco4)CC3)c2c1C | -41.5%
CC(=O)N=c1c(C#N)cc2c(=O)n3ccccc3nc2n1CCCOC(C)C | 8.03%
Cn1ncc2nnn(-c3ccccc3)c(=O)c21 | -0.008%
CC[N+](C)(C)CCN(Cc1ccc(Cl)cc1)c1ccccn1.[Br-] | -33.2%
CC(C)Oc1ccc(CN2CCC(n3nccc3NC(=O)CCc3ccccc3)CC2)cc1 | -86.3%
Cc1ccc(S(=O)(=O)N2CCN(C3CCN(Cc4ccccc4)CC3)CC2)cc1.O=C(O)C(=O)O | -75.3%
O=S(=O)(c1ccccc1)N(CC(O)COc1ccccc1)c1ccccc1 (stereo not drawn) | 7.47%
Cc1ccc(Cl)cc1N1CCN(S(=O)(=O)c2cnc[nH]2)CC1 | 1.64%
COc1cccc(N2CC(C(=O)N3CCC4(CC3)CC(=O)c3ccccc3O4)CC2=O)c1 (stereo not drawn) | 3.79%
CCOc1ccc(C(=O)NCC(C)NC(=O)c2ccc(OCC)cc2)cc1 (stereo not drawn) | 22.5%
CCn1ccnc1CN1CCCC(CO)(Cc2cccc(OC)c2)C1 (stereo not drawn) | -1.48%
Cc1nc2ccccc2n1CCc1nc2c3ccccc3nc(SCC#N)n2n1 | -0.451%

Structure (SMILES) | hERG current change (%, negative = inhibition) at 1uM
Cc1cccn2c(=O)c3cc(C(=O)NC(C)C)c(=N)n(Cc4ccncc4)c3nc12 | -67.2%
CCN1CCN(c2ccc(S(=O)(=O)N3CCCCC3)cc2NC(=O)c2ccc(C)o2)CC1 | -62.4%
Cc1cc(C)nc(SCC(=O)N(C)CC(=O)Nc2c(Cl)cccc2Cl)n1 | 7.52%
O=C(C[n+]1cn(C(F)F)c2ccccc21)c1ccc(Br)cc1.[Br-] | 3.52%
COc1ccc(/C=C/CN2CCC(CO)(Cc3ccccc3Cl)CC2)cc1 | -61.9%
COC(=O)c1[nH]c2ccc(Cl)cc2c1NC(=O)CCN1CCOCC1 | 9.37%
CC1(C(=O)O)COC(c2ccc([N+](=O)[O-])cc2)OC1 (stereo not drawn) | 2.26%
CCCCN1CCC(COC(=O)c2cc(Cl)c(N)c3c2OCCO3)CC1.Cl | -23.9%
O=C(COC(=O)Cc1cccc(C(F)(F)F)c1)NC1CC1 | 10.7%
Cc1ccc2oc(=O)cc(CN3CCN(C/C=C/c4ccccc4)CC3)c2c1 | -53.7%
C/C(=N\NC(=O)c1ccccc1[N+](=O)[O-])c1ccc(Br)s1 | 14.7%
Cc1ccnc(NS(=O)(=O)c2ccc(NS(=O)(=O)c3ccc(Br)cc3)cc2)n1 | 16.1%
CCN1/C(=C2\C(=O)N(c3ccccc3)N=C2C)C=Cc2cc(C)ccc21 | -1.41%
CC(C)Oc1cccc(C(=O)C2CCCN(Cc3cccn3-c3ccccn3)C2)c1 (stereo not drawn) | -81.7%
O=c1c2cn[nH]c2[nH]c(=S)n1-c1ccccc1 | 14.3%
Cc1ccc(S(=O)(=O)N2CCCC2CNC(=O)C(=O)NCCN2CCOCC2)cc1 (stereo not drawn) | 16.8%
O=C(c1ccc(-c2ccc([N+](=O)[O-])cc2)o1)N1CCCCC1 | -10.5%
CN1CCN(c2nc(-c3cccs3)nc3ccccc23)CC1 | -55%
Nc1[nH]c(N=NC(=O)c2ccccc2)c2ccccc12 | 10.1%
CC1(C)NC(=O)N(CC(=O)N2CCN(c3ccc([N+](=O)[O-])cc3)CC2)C1=O | -29.1%
CC(C)Cn1cnc2c(c(-c3ccccc3)c(-c3ccccc3)n2Cc2ccco2)c1=N | -26.2%
Cc1cc(N2CCOCC2)n2cc(-c3ccc(F)cc3)nc2n1 | -34.9%
Clc1ccc(/C=N/Nc2nnc(-c3ncc[nH]3)c3ccccc23)cc1 | 4.89%
O=C(NCCCCCCNC(=O)NCc1ccco1)NCc1ccco1 | 6.09%
O=C1c2ccccc2-c2nc3ncnn3c(-c3ccccc3Cl)c21 | 5.18%
CCCN1CCC(=O)N([C@H](CSc2ccc(Br)cc2)c2ccccc2)CC1 | -17.5%
Cc1cccc(OCC(=O)Nc2ccc3c(c2)nc(CCN2CCCCC2)n3C)c1 | -58.3%
